The record followed here is PubChem BioAssay AID1259343 (VanderVen Lab, College of Veterinary Medicine, Cornell …, 2017).

Out of some 6,200 compounds screened, about 2,900 (47%) were called active. So high a share suggests a set chosen from earlier hits. This is one part of the list. A number with no mark means an inactive call. Rule as the data show it: active = inhibition above about 50%; inactive = the rest.

As a reminder, the inhibition is the change of the read-out against control, counted positive when it falls.

The nature of the experiment: Mycobacterium tuberculosis growth inhibition, primary screen (AID 1259343). Conditions: inhibition: at 10 µM, stronger effect = higher value; outcome: 10 uM.
With `O=C(Nc1ccc2c(c1)CN(C(=O)/C=C/c1cccs1)CC2)c1ccccn1`, the inhibition is 58.9% (active).

As for `COc1ccc(C2=NOC(c3ccc(C)cc3)C2)cc1` (stereo unspecified), the inhibition was 22.2%. As to `O=C1C(=Cc2cc(Br)cs2)COc2ccccc21`, the inhibition is 63.5% (active). `O=C(/C=C/c1cccc([N+](=O)[O-])c1)n1cnc2ccccc21`: the inhibition was 96.9% (active). Consider `CN1CC(CNC(=O)OCc2ccccc2)CC2c3cccc4c3c(cn4C)CC21` (stereo unspecified), for which the inhibition was 96.7% (active). As to `COc1ccc(NC(=O)c2sc(=O)n(Cc3ccc(OC(F)(F)F)cc3)c2C)cc1`, the inhibition was 55.9% (active).

As to `O=C(Nc1ccc(Cl)cc1)N1CCC1c1ccccc1F` (stereo unspecified), the inhibition is -6.67%. For the compound `COc1ncc(C(=O)N2CCCC(COc3cccc(F)c3)C2)cn1` (stereo unspecified), the inhibition was 36.7%.

As to `CCOC(=O)C1CCN(C2CCN(c3nncc(-c4ccccc4)n3)CC2)CC1`, the inhibition is -15.5%. Then `O=C1CC(Nc2ccc3c(c2)OCCCO3)C(=O)N1CCc1ccccc1F` (stereo unspecified), with 53.9% (active); and `CC(C)c1cc(CN(C)C(=O)CC23CC4CC(CC(C4)C2)C3)no1`, with 32.9%. Then `C=CCc1c(C)nc2c(-c3ccccc3)cnn2c1NCCN(C)C`, with “inactive”. Then `CC1CCN(CC(=O)Nc2ccc([N+](=O)[O-])cc2)CC1`, with 8.26%; and `CCOc1ccc(OCCOc2ccccc2[N+](=O)[O-])cc1`, with 97.3% (active); and `N#Cc1ncn(CC(=O)Nc2ccc(OC(F)F)c(Cl)c2)n1`, with 73.2% (active). For `COc1ccccc1C1(O)CCN(CCCn2c3ccccc3c3ccccc32)CC1`, the inhibition is 51.9% (active). With `CC1(C(=O)Nc2ccc(F)c(-n3cccc3)c2)CCOCC1`, the inhibition was 49.2%.

On to `CC(C(=O)NCc1ccccc1Cl)n1nnc(-c2ccco2)n1` (stereo unspecified), for which the inhibition was 56.3% (active). Take `COc1ccc(-n2cc(-c3ccccc3)c3c(NCC(OC)OC)ncnc32)cc1`: the inhibition is 19.7%. To `Cc1ccc(S(=O)(=O)NC(c2cccs2)C2CC2)cc1C` (stereo unspecified) belongs 37.1%. Consider `COc1ccc(N=C2SCCN2CC(=O)c2ccc(Cl)cc2)cc1`, for which the inhibition is -4.26%. For `N#Cc1ccc(NC(=O)NCc2ccn(-c3ccccc3)n2)cc1`, the inhibition is 32.1%. With `Cc1ccccc1CNCc1cn(-c2ccccc2)nc1-c1ccc2c(c1)OCO2`, the inhibition is 60.9% (active).

With `Cc1ccc(CN(C)Cc2nc(CC3CC3)no2)o1`, the inhibition result is “inactive”. Then `Cc1ccc(C2=NC(=Cc3ccco3)C(=O)O2)cc1C`, with -7.96%; and `Cc1ccc(Cc2nnc(SCC(=O)Nc3ccc(OC(F)F)cc3)[nH]c2=O)cc1`, with 44.2%; and `Cc1cc(C(C)(C)C)cc(C)c1CCN1CN(CCO)c2nc3ccccc3n2C1`, with 66.6% (active).

For `FC(F)(F)c1nc2n(n1)C(c1ccc(Cl)cc1)C1=C(N2)c2ccccc2OC1` (stereo unspecified), the inhibition result was “inactive”.

On to `CCCCc1oc2ccccc2c1C1NC(=O)c2ccccc2N1` (stereo unspecified), for which the inhibition is 10.5%.

Take `COC1CCN(c2ccc(-c3nc(CCCc4ccccc4)no3)cn2)CC1`: the inhibition was 51.1% (active). In the case of `CN(CC(=O)Nc1ccc(Cl)cc1Cl)Cc1ccsc1`, the inhibition is 34.7%. For the compound `COc1ccc(F)cc1C(=O)C1CCCN(C(=O)Nc2ccc(SC)cc2)C1` (stereo unspecified), the inhibition was 2.1%. Take `Cc1ccc(Cl)cc1N1CCN(C(=O)c2ccc(=O)[nH]c2)CC1`: the inhibition is 32.4%. On to `Cc1cnc(C(=O)NCCc2ccccc2C)cn1`, for which the inhibition is 94.4% (active). Consider `Cn1c(CSc2ccccc2)nc2ccccc21`, for which the inhibition was 39%.

As to `Cc1ccc(Cn2c(C)c(C(=O)Nc3ccc(C)cc3)sc2=O)cc1`, the inhibition is -16.4%. As to `COC(=O)c1ccc(CN(Cc2ccco2)Cc2ccc(C)s2)o1`, the inhibition was 73.9% (active). In the case of `O=C(c1ccc(Cl)s1)N1CCCC(Nc2ccc3c(c2)OCO3)C1` (stereo unspecified), the inhibition was 44.6%. For `NC(c1ccccc1)c1csc(Nc2ccc(C(F)(F)F)cn2)n1` (stereo unspecified), the inhibition was 1.35%. Turning to `N#CC(C#N)=C1C=C2C=C(N3CCCCC3)CCC2CC1` (stereo unspecified), the inhibition is 49%. With `CN(C)c1ccc(CN(C)S(=O)(=O)Cc2ccccc2)cc1`, the inhibition was 30.6%. Regarding `CCOC(=O)c1nn(-c2ccc(C)cc2)c(=O)cc1N1CCN(c2ccccc2OC)CC1`, the inhibition is 38.5%.

For the compound `O=C(COc1cccc(Cl)c1)N1CCC(CCc2ccc3c(c2)OCO3)CC1`, the inhibition was 43.2%. For `COc1cc(C(=O)C=Cc2ccc(OC(F)F)cc2)ccc1O`, the inhibition is 17.6%. For `Cc1cccc(-c2ccc(NC(=O)C3CCN(C(=O)c4nonc4C)CC3)cc2)c1`, the inhibition was 92.3% (active).

As to `O=S(=O)(Nc1ccc(OC(F)(F)F)cc1)c1ccc(F)c(F)c1`, the inhibition was 16%. Turning to `Cc1occc1C(=O)Nc1cc(Cl)ccc1C(=O)O`, the inhibition was 62.5% (active). As for `CCOc1cccc(-c2cccc(-n3cnnc3)c2)c1`, the inhibition was 66% (active). For `NC(=O)c1ccc(Cn2nc(-c3cccs3)oc2=O)cc1`, the inhibition was 14.6%. Then `C(=Nn1c(-c2ccco2)csc1=NC1CCCCC1)c1ccccn1`, with -7.16%; and `CN(c1ccccc1)c1nc2ccsc2c(=O)s1`, with 58.2% (active); and `NC(Cc1ccc(C(F)(F)F)cc1)c1csc(Nc2nccc(C(F)(F)F)n2)n1` (stereo unspecified), with 94.8% (active). On to `CCCc1cc(=O)[nH]c(-n2nc(C)cc2NC(=O)Cc2ccc(OC)c(OC)c2)n1`, for which the inhibition was 98.9% (active). Take `O=C(O)c1cncnc1/C=C/c1ccccc1Br`: the inhibition is 3.04%. With `NC1=NN(c2ccccc2)CC1`, the inhibition was 82.6% (active). In the case of `CCCc1ccc(CN2CCN(Cc3cccc(F)c3)CC2)o1`, the inhibition was 45.4%. `Cc1ccc(/C=N\Nc2nc(-c3ccc4c(c3)OCCO4)cs2)cc1`: the inhibition was -51.4%. `CCC(CO)NC(=S)N=P(c1ccccc1)(N(CC)CC)N(CC)CC` (stereo unspecified): the inhibition was 81.6% (active). To `COc1c(-c2coc3cc4c(cc3c2=O)CC(OC(C)=O)C(C)(C)O4)ccc2c1C=CC(C)(C)O2` (stereo unspecified) belongs 77.7% (active); to `Nc1c(C=C2C=C([N+](=O)[O-])C=C(Br)C2=O)c(=O)nc2sc(-c3ccccc3)nn12`, 45.7%.

For `O=C(NC(=S)Nc1cc(Cl)c(Cl)cc1Cl)C1CC1`, the inhibition is 82.6% (active). With `CCC(Nc1ccccc1)c1nc(C2CCC2)no1` (stereo unspecified), the inhibition is 44.9%. On to `COCCCn1c(-c2ccc(C)cc2)nc2oc3ccccc3c(=O)c2c1=O`, for which the inhibition was 9.29%. Then `O=C(Cn1nnnc1-c1ccc(Br)cc1)c1ccccc1`, with 89.4% (active); and `Cc1cc(-c2ccc(NC3=NCCCS3)cc2)nc2ccccc12`, with 20.2%.

As to `O=C(Nn1cc([N+](=O)[O-])cn1)c1cccc(COc2ccc(Br)cc2)c1`, the inhibition was 78.8% (active). To `CC(C)(C)n1ncc(NCC2CCCc3ccccc32)c(Cl)c1=O` (stereo unspecified) belongs 22.4%; to `c1cncc(-c2nc(NC3CCCCCCC3)c3ccccc3n2)c1`, 39.2%.

As to `CCOc1ccccc1OCCOc1ccccc1`, the inhibition was 27.6%.

With `CN(C)c1ccccc1NC(=O)c1ccccc1OC(F)F`, the inhibition was 23.1%. As for `c1ccc(N=c2scc(-c3ccccc3)n2CC2CCCO2)cc1` (stereo unspecified), the inhibition is 20.4%. As for `COc1ccc(Cl)cc1C(=O)Nc1cc(-c2cccs2)nn1-c1nc(C(C)C)cc(=O)[nH]1`, the inhibition was 101% (active).

On to `CC1CC(=O)NN1C(=O)/C=C/c1cn(-c2ccccc2)nc1-c1ccccc1` (stereo unspecified), for which the inhibition was 38.7%.

In the case of `c1nc(NC2CCCCCC2)c2c3c(sc2n1)CCCC3`, the inhibition is 94.5% (active). As to `O=C1CCCN1CCC1CCN(Cc2nc(-c3ccc(Cl)cc3)no2)CC1`, the inhibition was 74% (active). Turning to `O=C(CCCc1ccc(Cl)cc1)N1CCCC(CO)(Cc2ccc(F)cc2F)C1` (stereo unspecified), the inhibition is 18.9%. On to `O=C(O)Cc1ccc(NC(=O)c2cccc(Br)c2)cc1`, for which the inhibition was 89.2% (active). For the compound `Clc1cccc(CSc2ncnc3c2nnn3Cc2ccccc2)c1`, the inhibition was -28%. In the case of `c1csc(-c2nc(CSc3ncnc4sccc34)co2)c1`, the inhibition is 24.4%.

Regarding `COc1ccc(NC(=O)N2CCN(CCCOC(c3ccc(Cl)cc3)c3ccc(Cl)cc3)CC2)cc1`, the inhibition was 10.1%. For the compound `Cc1nc(C)c(CN2CCCC(C(=O)Nc3ccc(-c4cccc(F)c4)cc3)C2)nc1C` (stereo unspecified), the inhibition is 90.5% (active). `Cc1ccc(-c2nsc(SCC(=O)Nc3cccc([N+](=O)[O-])c3)n2)cc1`: the inhibition is 71.1% (active). Then `C=CCc1c(C)nc2c(-c3ccccc3)cnn2c1NCCOC`, with 17.5%; and `Cc1ncc(CN2CCCC(C(=O)Nc3cccc(-c4ccc(F)cc4)c3)C2)s1` (stereo unspecified), with 61.6% (active). As to `c1ccc(Cn2cc(CN3CCN(c4ncccn4)CC3)c(-c3cc4ccccc4o3)n2)cc1`, the inhibition result was “inactive”. `COc1cccc(-c2cc3c(Nc4ccc5c(c4)OCO5)nccc3n2C)c1`: the inhibition was 85.6% (active).

For `O=C(CN1CCN(CCC23CC4CC(CC(C4)C2)C3)CC1)N1CCCCC1`, the inhibition was 9.26%.

Turning to `Oc1c(C(c2ccc(Cl)cc2)N2CCCC2)ccc2cccnc12` (stereo unspecified), the inhibition is 92% (active). For `O=C1COc2ccc(C(=O)C=Cc3ccc4ccccc4c3)cc2N1`, the inhibition was 62.3% (active). To `COC(=O)c1ccccc1NCc1cc(=O)oc2cc(O)c(O)cc12` belongs 75.9% (active); to `O=C(Nc1nnc(C2=COCCO2)o1)c1cc(Cl)cc(Cl)c1`, 93.4% (active). Regarding `Cc1ccc(C)c2sc(OC3CCN(S(=O)(=O)c4cccnc4)CC3)nc12`, the inhibition was 31.8%. For `C/C(=C\c1ccccc1)C1Nc2ccccc2C(=O)N1C` (stereo unspecified), the inhibition was 48.1%.

With `CCC1CCCCN1C(=O)c1ccc(-c2cccc(Cl)c2)s1` (stereo unspecified), the inhibition was 81.8% (active). Turning to `COCCCNc1ccc2c(-c3ccccc3F)noc2n1`, the inhibition was 76.1% (active). On to `CCc1ccc(C(C)NC(=O)c2ccc(S(=O)(=O)C(F)F)cc2)cc1` (stereo unspecified), for which the inhibition is -35.3%. Then `COc1ccc(C(=O)N2CCC(C(=O)Nc3cccc(-c4cccc(Cl)c4)c3)CC2)o1`, with 70.5% (active); and `CN[C@@H]1C[C@@H](c2ccc(Cl)c(Cl)c2)c2ccccc21`, with 48%. In the case of `CC(C)(C)OC(=O)Nc1ccc(Nc2cc(-c3ccc(F)c(F)c3)ncn2)cc1`, the inhibition was 16.4%. As for `Oc1ccc(N2CCN(Cc3nc(-c4ccc(C(F)(F)F)cc4)no3)CC2)cc1`, the inhibition was 72.1% (active).

Consider `O=C1NC(=S)SC1=Cc1ccccc1OC(F)F`, for which the inhibition was 81.1% (active). For the compound `COc1ccc(OCCCCOc2ccccc2OC)cc1`, the inhibition was 97.5% (active). Regarding `Nn1ccc2nc3ccn(CCC4=CCCCC4)c(=O)c3cc2c1=O`, the inhibition is 85.4% (active).

For the compound `COc1cccc(Oc2ncc(C(N)=O)cc2Cl)c1`, the inhibition was 68.9% (active).

Take `CN1CCC(CNc2ccc3ncc(-c4cccc(OC(F)(F)F)c4)n3n2)CC1`: the inhibition is 44.6%. Regarding `CC(C)NC(=O)c1ccc(-c2ccc([N+](=O)[O-])cc2Cl)o1`, the inhibition is 37.9%.
